The subject of the assay is HepG2. Briefly: GSK_TCMDC: Percent inhibition of human HepG2 cell line. Test compounds present at 10uM. Format: functional.
The compound `CC(=O)Nc1ncc(C(=O)Nc2cccc(-c3ccc(-c4nc5ccccc5[nH]4)cc3)c2)s1` returned an Inhibition of 12%.

Take `CCOc1c(OC)ccc2c1CCN(CCN1CCC(CNC(=O)c3ccc(-c4ccc(C(F)(F)F)cc4)cc3)CC1)C2`: the Inhibition stood at 54%.

For `COc1ccc2nccc([C@@H](O)CN3CCC(NS(=O)(=O)c4cc5c(cc4Cl)SCC(=O)N5)CC3)c2c1.O=C(O)C(=O)O`, the Inhibition amounted to 5%.

Regarding `O=C(COc1ccc(Cl)c(Cl)c1)NCCCCCN1CCCN(C(=O)Nc2ccc(Cl)c(Cl)c2)CC1.O=C(O)C(F)(F)F`, the Inhibition was 29%. Next, `CCc1cc2c(O)c([N+](=O)[O-])c(=O)oc2cc1OCCCCCOc1cc2oc(=O)c([N+](=O)[O-])c(O)c2cc1CC`: 11%; `Cc1cc(N[C@@H](Cc2ccccc2)C(=O)NCCc2ccccc2)nc(NCCc2ccc(F)cc2)n1.O=C(O)C(F)(F)F`: 9%; `Cc1nn(-c2ccc(Cl)cc2)c2[nH]c(CN3CCN(c4cccc(Cl)c4)CC3)cc(=O)c12`: 0%. The same measure for `C=C[C@]1(C)C[C@@H](OC(=O)CNC[C@@H](O)CN2C[C@H](c3ccnc4ccc(OC)nc34)OC2=O)[C@@]2(C)[C@@H]3C(=O)CC[C@@]3(CC[C@@H]2C)[C@@H](C)[C@@H]1O`: 0%; for `Br.CC(CON1C(N)=NC(N)=NC1(C)C)c1ccc(Cl)cc1Cl` (stereo not given): 64%; for `CCN(CC)CCN(Cc1ccc(-c2ccc(C(F)(F)F)cc2)cc1)C(=O)Cn1c(CCc2cc(F)c(F)c(F)c2)nc(=O)c2ccccc21.O=C(O)C(O)C(O)C(=O)O`: 31%.

In turn, `COc1ccccc1CNc1ccnc(N2CC(Oc3ccc(F)cc3)C2)n1` gave an Inhibition of 2%. Next, `C[C@@H](Oc1cc(-n2cnc3ccc(NC(=O)CCN4CCCCC4)cc32)sc1C(N)=O)c1ccccc1Cl`: 36%; `CS(=O)(=O)c1ccc(-c2cncc(Nc3cccc([N+](=O)[O-])c3)c2)cc1`: 6%; `CC(C)(CNC(=O)C1CCN(CCOCc2ccccc2)CC1)c1nc(-c2ccc(Cl)c(O)c2)c(-c2ccncc2)[nH]1.Cl`: 11%. Compound `COc1cccc(-c2cc(C(F)(F)F)n3ncc(C(=O)Nc4cc(Cl)ccc4O)c3n2)c1` displayed an Inhibition of 0%.

In the case of `C=C1C[C@@H](n2cnc3c(NC(=O)c4ccccc4)ncnc32)[C@@H](F)[C@@H]1OC(c1ccccc1)(c1ccccc1)c1ccccc1`, the Inhibition turned out to be 16%. The same measure for `CN1CCN(CCNc2c3ccccc3nc3c2ccc2ccccc23)CC1.Cl`: 76%; for `COc1ccc(CN2CCCN(Cc3ccc(C(=O)Nc4ccc(Cl)cc4)cc3)CC2)cc1.O=C(O)C(F)(F)F`: 46%. The same measure for `COc1ccc2nccc([C@@H](O)CN3CCC(NC(=O)c4cc5c(Cl)cc(Cl)cc5[nH]4)CC3)c2c1`: 22%.

On to `CN1CCC(NCc2cccc(-c3ccc(S(=O)(=O)NCCN4CCCC4)c(F)c3)c2)CC1.O=C(O)C(F)(F)F`, for which the Inhibition worked out at 14%. Take `CN1CCCN(Cc2cccc(-c3ccc(NC(=O)c4cccc(C#N)c4)cc3)c2)CC1.O=C(O)C(F)(F)F`: the Inhibition came to 27%. The same measure for `Cc1ncccc1C(=O)Nc1ccc(-c2cccc(-c3nc4cccc(C)c4[nH]3)c2)cc1`: 6%; for `O=C(Nc1cccc(-c2ccc(-c3nc4cc(C(F)(F)F)ccc4[nH]3)cc2)c1)c1ccoc1`: 76%; for `Cc1cc2c(cc1C(F)(F)F)N(C(=O)Nc1ccc(C(=O)NC3CCN(Cc4ccccc4)C3)cc1)CC2` (stereo not given): 19%. Next, `CCN(CC)CCNc1nc(C=Cc2ccc(Cl)cc2)nc2cc3ccccc3cc12`: 83%; `Cc1cccn2c(=O)c3cc(C(=O)NCCN4CCOCC4)c(=N)n(CCc4ccccc4)c3nc12`: 13%; `Nc1nc(N)c2cc(S(=O)(=O)c3ccc4ccccc4c3)ccc2n1`: 14%.

The compound `N#Cc1cccc(CN2CCCN(c3ccc(NC(=O)c4cccs4)cc3)CC2)c1.O=C(O)C(F)(F)F` came in with an Inhibition of 0%.

Take `O=S(=O)(Nc1ccc(CCN2CCC(N3CCCCC3)CC2)cc1)c1ccc(Cl)cc1`: the Inhibition was 23%. The same measure for `CCOc1ccccc1N1CCN(CCCNC(=O)/C(=C/C=C/c2cc3cc(Cl)c(Cl)cc3[nH]2)OC)CC1`: 45%.

`O=C(Nc1ccc(CCNC2=NCCN2)cc1)Nc1ccc(CCNC2=NCCN2)cc1` had an Inhibition of 6%. The compound `Clc1ccc(CNCC2CCN(CC3CCCCC3)CC2)cc1Cl` returned an Inhibition of 18%. The same measure for `CCCN(CCC)CCOc1ccc(C(O)(C#CC(O)(c2ccc(OCCN(CCC)CCC)cc2)c2cccc(Cl)c2)c2cccc(Cl)c2)cc1` (stereo not given): 100%; for `N=C(N)NN=CC(=O)Nc1ccc(C(F)(F)F)cc1.O=S(=O)(O)O`: 5%. In the case of `COc1ccc(N2CCc3c(-c4cccc5cnccc45)cc(C)nc32)c(C)c1`, the Inhibition was 20%. The same measure for `Nc1ccc(-c2nc3cc(Oc4ccc5[nH]c(-c6ccc(N)cc6)nc5c4)ccc3[nH]2)cc1`: 18%; for `O=C(O)C(F)(F)F.O=S(=O)(NCCN1CCCC1)c1ccc(-c2cccc(CNC3Cc4ccccc4C3)c2)s1`: 57%; for `c1ccc(COc2ccc(COc3ccc(Cn4ccnc4)cc3)cc2)cc1`: 9%. The same measure for `CCOC(=O)c1ccc(-c2cnoc2-c2cc(CC)c(OC)cc2O)o1`: 12%. Next, `Cc1cccc2nc(-c3ccc(-c4cccc(NC(=O)NCc5ccc(F)cc5)c4)cc3)[nH]c12`: 82%.

The values above are taken from ChEMBL document CHEMBL1157539, “Thousands of chemical starting points for antimalarial lead identification” (Nature, 2010).
